Experimental data reported in PubChem BioAssay (NCI).
“And” between values parts separate entries of the source, which are not always exact repeats. Equal entries are not always repeated. About 83,000 compounds went through this panel and 20% of them were active in at least one assay; those are over-represented in the sample as a whole.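 Activity criterion: percent growth below 10, measured after cells in 96-well plates were exposed to a single compound concentration for 48 hours.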 The source made the active and inactive calls.

tested on: A549/ATCC NSCLC; experiment: NCI-60 one-dose screen, 48 h (100 = growth as untreated, 0 = no growth, -100 = all killed); conditions: 10 µM unless noted

Row | Compound | growth
1 | CN(Cc1ccccc1)c1nc(Cl)c(C2CC(c3ccc(F)cc3)=NN2C=O)s1 (stereo not drawn) | 94.6% (inactive)
2 | CCOC(=O)c1ccc(Nc2ncnc3c2cnn3-c2cccc(F)c2)cc1 | 102% (inactive)
3 | Cc1ccc2nc3ccccc3c(NCc3ccc(Cl)cc3)c2c1 | 40.8% (inactive)
4 | O=S(=O)(Nc1cc(Sc2cccc3cccnc23)c(O)c2ccccc12)c1ccc(F)cc1 | 11.9% (inactive)
5 | CCCCC1COc2cccc3c2N1C=C/C3=C\C(=O)N(C)c1cccc(Cl)c1 (stereo not drawn) | 99.5% (inactive)
6 | Cc1ccc(-c2nc3nc(-c4ccc(Cl)cc4)nc(N4CCCNCC4)c3o2)cc1 | -81.6% (active)
7 | COc1cc(NS(=O)(=O)C(C)C)cc(-c2cc(-c3ccc(N4CCNCC4)cc3)cnc2N)c1 | 76.9% (inactive)
8 | COCCn1cc(-c2csc(-c3cn(C)c4ccc(F)cc34)n2)c2cccnc21 | 60.6% (inactive)
9 | COc1ccc(NC(=O)Nc2ccccc2CNc2nc(Nc3ccc(OCCN4CCCC4)cc3)ncc2Cl)cc1 | 18.4% (inactive)
10 | COc1cc(CNC(=O)CCCC/C=C/C(C)C)ccc1O | 106% (inactive) and 115% (inactive)
11 | CC(Sc1ccccc1)C(=O)O (stereo not drawn) | 99.3% (inactive)
12 | Cc1ccc(-c2nc3nc(-c4ccccc4)nc(N4CCCNCC4)c3o2)cc1 | -66.5% (active)
13 | CCCCn1c(C(=O)c2c[nH]c3ccccc23)n[nH]c1=S | 92.3% (inactive)
14 | O=C1C(=C(O)c2ccccc2)C(=O)c2ccccc21 | 105% (inactive)
15 | COc1ccc(-c2c[nH]c(C(=O)O)c2-c2cc(OC)c(OC)c(OC)c2)cc1 | 49.4% (inactive)
16 | O=C(Nc1ccc2ccccc2c1)c1cc2ccccc2cc1O | 84.6% (inactive)
17 | N=C(N)SCc1c2ccccc2c(CSC(=N)N)c2ccccc12 | 65.9% (inactive)
18 | NNCCc1ccccc1 | 108% (inactive) and 90.5% (inactive)
19 | Brc1ccc(/C=C(/C2=NCCN2)n2ccc3ccccc32)cc1 | 77.9% (inactive)

Row | Compound | growth
20 | C=C(c1ccc(C(=O)O)cc1)c1cc2c(cc1C)C(C)(C)CCC2(C)C | 52.1% (inactive) and 31.2% (inactive)
21 | N=C(N)c1ccc(-c2ccc(-c3ccc(Cl)c(Cl)c3)s2)cc1 | -51.9% (active)
22 | C=C(CN1CC=CCC1)[C@@H]1CC[C@]2(COC(C)=O)CC[C@]3(C)[C@H](CC[C@@H]4[C@@]5(C)CC[C@H](O)C(C)(C)[C@@H]5CC[C@]43C)[C@@H]12 | 95.3% (inactive)
23 | O=[N+]([O-])c1cc(C(F)(F)F)ccc1Sc1ccc(C(F)(F)F)cc1[N+](=O)[O-] | 93.4% (inactive)
24 | CCn1cc(C(=O)NN=C2CCCC2)c(=O)c2ccc(C)nc21 | 90.3% (inactive)
25 | O=C(Nc1ccc(Cl)c(Cl)c1)Nc1ccc(Cl)c(Cl)c1 | -63% (active) and 17.6% (inactive)
26 | Cn1c(=O)c2c(nc(Nc3cc(=O)[nH]c(=O)[nH]3)n2Cc2ccccc2)n(C)c1=O | 12.3% (inactive)
27 | CCOC(=O)c1c(-c2ccc(OC)cc2)c(C#N)c2c(C#N)c(N)nn2c1N | 36.4% (inactive)
28 | COc1cc(/C=N/NC(=O)CCN2c3ccccc3Sc3ccccc32)cc(OC)c1OC | 79% (inactive)
29 | O/N=C(/c1ccccc1)c1ccc2c3c(cccc13)CC2 | 73.8% (inactive) and 94.4% (inactive)
30 | COc1cc(-c2nc3occn3c2-c2ccnc(NCCCNS(=O)(=O)c3ccc(O)cc3)n2)ccc1F | 94.3% (inactive)
31 | CN(C)c1ccc2nc3ccc(=O)cc-3sc2c1 | 1.33% (active) and 35.9% (inactive)
32 | ON=C1CCCCCCCC1 | 103% (inactive) and 110% (inactive)
33 | [Cu+].[NH-][C@H]1C[N-]C(=O)[C@H]([C@H]2CCN=C(N)N2)[N-]C(=O)/C(=C\NC(N)=O)[N-]C(=O)[C@H](CNC(=O)C[C@@H](N)CCCN)[N-]C(=O)[C@H](CO)[N-]C1=O | 99.3% (inactive)
34 | CC(C)=CCc1cc(O)c(O)c2oc3cc(O)cc(O)c3c(=O)c12 | 43.3% (inactive)
35 | Cc1ccc(S(=O)(=O)OC[C@@]2(C)CC[C@]3(C)CC[C@]4(C)C(=CC[C@@H]5[C@@]6(C)CCCNC(C)(C)[C@@H]6CC[C@]54C)[C@@H]3C2)cc1 | -75.9% (active)
36 | COc1cc(C=O)ccc1Oc1ccc([N+](=O)[O-])cc1[N+](=O)[O-] | 88.4% (inactive)
37 | COc1cc2ncnc(Nc3ccc(F)c(Cl)c3)c2cc1OCC(=O)N1CCCCC1 | 67.8% (inactive)
38 | CCN1C(=S)N(CC)C2C1NC(=S)N2/N=C/C=C/c1ccccc1 (stereo not drawn) | 37.6% (inactive)
